# Compound activity: PubChem BioAssay, National Center for Advancing Translational Sciences (NCATS)
# This is one part of a sample in which hits are shown more often than they occur.
# Lamin A splicing – modulators of lamin A splicing; HeLa LMNA splicing GFP/RFP minigene ratio, 48 h; Potency, µM (titrated, usually from 46.1 µM), most hits filed as inhibitors; 200,000 compounds, 0.01% hits; AID 1487; active means well fitted inhibition curve with a large enough effect in the signal ratio, with a control signal flat, not every such curve was filed as active; inconclusive means small, poorly fitted or top-dose-only effect, or effect the other way, or a change in a side signal; the % refers to the signal ratio
#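 Read-out is the ratio of GFP to DsRed2 object intensity, acquired by 488 nm laser-scanning cytometry on HeLa lamin A-EGFP minigene reporter cells. Compound incubation 48 hrs at 37 °C in Opti-MEM with 2% FBS; DMSO 0.5% final.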
# PNC assembly inh – blocks assembly of the perinucleolar compartment | AID 2417 | 140,000 compounds, 3.1% hits | activity change (PNC), negative = inhibition, % at 10 µM | PC3M PTB-GFP, PNC prevalence imaging, 16 h; hits give low values;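 active means readout at or below -70, meaning at least 70% loss of cells showing the perinucleolar compartment, a nuclear body marking cancer cells; inconclusive means readout between -30 and a set limit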
#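 Compounds are pinned in duplicate onto adhered PC3M cells stably expressing GFP-tagged PTB and incubated 16 h at 37 C. Cells are then fixed, nuclei stained with Hoechst, and PNC-positive cells counted.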
# IMPase inh – IMPase inhibition in cells; P97697; CHO-M1 cells, IP1 accumulation, HTRF TR-FRET ratio; inhibition (IP1 accumulation), % at 46.1 µM; 120,000 tested, under 10 active; active means well fitted curve in the direction sought with a large enough effect in the signal ratio, not every such curve was filed as active; inconclusive means small, poorly fitted or top-dose-only effect, or a change in a side signal; inactive means no such curve, though single readings can be large or run the other way; the % refers to the signal ratio;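 further: cells stimulated with carbachol in lithium chloride buffer; higher means more IMPase inhibition seen as more IP1 and lower FRET ratio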
# Target sequence (P97697 whole entry, looked up): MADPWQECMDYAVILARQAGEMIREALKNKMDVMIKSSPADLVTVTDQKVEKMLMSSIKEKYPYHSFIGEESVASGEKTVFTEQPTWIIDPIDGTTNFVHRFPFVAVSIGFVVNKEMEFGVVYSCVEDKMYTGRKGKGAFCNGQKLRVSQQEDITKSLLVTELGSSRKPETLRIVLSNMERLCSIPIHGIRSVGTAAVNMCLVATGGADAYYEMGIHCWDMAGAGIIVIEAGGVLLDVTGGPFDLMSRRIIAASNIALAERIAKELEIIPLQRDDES
#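 In this qHTS, compounds (final up to 46 uM) act on CHO-M1 cells that are then activated through the M1 receptor with carbachol, in pH 7.4 buffer containing 50 mM LiCl, for 30 min. IP1 accumulation is quantified by the IP-One immunoassay.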
# Numbers stand for hits; . = inactive; ? = inconclusive; / = not tested or not shown; [ ] = remark or other dose.
SMILES,Lamin A splicing,PNC assembly inh,IMPase inh
Cc1c(NC(=O)CSc2nnc3c4ccccc4n(CCc4ccccc4)c3n2)c(=O)n(-c2ccccc2)n1C,?,-90,.
CCOc1ccc2[nH]c3c(=O)n(CCc4ccc(OC)cc4)cnc3c2c1,.,/,/
O=C(c1cc(-c2cccc(O)c2)on1)N1CCOCC1,.,-85,.
CCC1CCCCN1Cc1nc2c(c(=O)n(C)c(=O)n2C)n1CC(C)C (stereo not given),.,-95,.
CCN(c1cccc(C)c1)S(=O)(=O)c1c(C)[nH]c(=O)[nH]c1=O,.,.,.
CC(C)(C)NC(=O)Cn1c(SCC(=O)N2CCCCCC2)nc2ccccc21,?,-92,.
COC(=O)c1c(C)oc2ccc(N(C(=O)c3ccncc3)S(=O)(=O)c3c(C)cc(C)cc3C)cc12,/,/,.
Cc1cccc(CN(C(=S)Nc2c(C)cccc2C)c2cccnc2)c1,.[9.22 µM],/,/
COc1ccc(-c2cc(-c3ccc(OC)cc3)c(C#N)c(SC)n2)cc1,.,-100,.
COc1ccc(CNC(=O)CCc2c(C)nn(-c3ccc(N4CCCCC4)nn3)c2C)cc1,.,/,/
CCOC(=O)c1ccccc1NC(=O)c1sc2ncn(Cc3cccc(F)c3)c(=O)c2c1C,.,/,/
COc1ccc(CCNC(=O)CCNS(=O)(=O)c2cccc(Cl)c2)cc1OC,.,/,/
O=C(CCc1ccccc1)NC(NC(=S)Nc1cccc(Cl)c1)C(Cl)(Cl)Cl (stereo not given),.,-118.9,.
O=c1cc(-c2ccccc2)n2c(SCc3cccc([N+](=O)[O-])c3)nnc2[nH]1,.,/,/
O=C(c1ccccc1)c1c[nH]cc1-c1ccccc1,.,-100,.
COc1ccc(NC(=S)N2CCC(C(=O)c3ccc(C)cc3)CC2)c(OC)c1,.,/,/
CCNc1nc(OC)nc(Oc2ccc(=O)n(-c3ccccc3)n2)n1,.,-93.8,.
CCC(=O)NC(=S)Nc1ccccc1C(=O)NC1CCCCC1,.,.,/
O=C1CCCC/C1=C/NCc1ccccc1,.,/,/
CCOC(=O)C1CCN(C(=O)CSc2ccc(Cl)cc2)CC1,?,-100,.
CCN(CC)c1ccc2cc(C=O)c(=O)oc2c1,?,.,.
Cc1cc(C)c(-c2csc(NC(=O)c3n[nH]c(=O)c4ccccc34)n2)c(C)c1,?,-89.3,.
CCOc1cnn(-c2cc(Oc3ccc(C)cc3)ncn2)c(=O)c1Cl,.,.,.
Cc1cccc(NC(=O)C2CCCN(S(=O)(=O)c3cccc4nonc34)C2)c1C (stereo not given),/,/,.
COc1ccc(-c2nc(NC(=O)c3cc(C(C)(C)C)nn3C)sc2C)cc1,?,.,.
SMILES,Lamin A splicing,PNC assembly inh,IMPase inh
COc1cccc(C2CC(c3ccccc3Cl)n3ncnc3N2)c1 (stereo not given),.,.,.
Cc1ccc(C(c2c(O)cc(C)n(Cc3ccco3)c2=O)N2CCC(C)CC2)cc1 (stereo not given),.,/,/
COc1ccc(S(=O)(=O)NC(C)C(=O)Nc2cccc(C(C)=O)c2)cc1 (stereo not given),.,-112,.
CCOC(=O)c1ccc(NC(=O)CSc2nc3ccccc3c(=O)n2CCNC(C)=O)cc1,.,/,/
Cc1c(C(=O)NC(C)c2ccccc2)sc2nc3n(c(=O)c12)CCCC3 (stereo not given),.,/,/
CCN1C2=C(C(=O)CCC2)C(c2ccc(O)c(Br)c2)C2=C1CCCC2=O,.,.,.
COc1ccccc1Oc1coc2c(CN(C)C)c(O)ccc2c1=O,.[0.0737 µM],.,.
CCCn1cnc2c1c(=O)n(CCCCC(C)=O)c(=O)n2C,?,/,.
COc1cccc(NC(=O)C2CCN(C(=O)N3CC(C)Oc4ccccc43)CC2)c1 (stereo not given),.,/,/
Cn1c(=O)n(CCCc2ccccc2)c(=O)c2c1nc1n2CCN1c1ccc(F)cc1,.,/,/
Cc1ccc(S(=O)(=O)Nc2ccc(C(=O)OCC(=O)N(CCC#N)c3ccccc3)cc2)cc1C,.,-87,/
Cc1ccc(NC(=O)Nc2cccs2)c(Cl)c1,?,?,.
CCc1ccccc1NC(=O)CSC1=Nc2ccccc2C2=NC(Cc3ccccc3)C(=O)N12 (stereo not given),.,/,/
CCCCNS(=O)(=O)c1ccc2nc(SCC(=O)Nc3ccccc3Cl)[nH]c2c1,.,.,.
O=C(NCc1ccco1)c1ccc2c(c1)C(=O)N(C1CCCCC1)C2=O,.,.,.
O=C(CCc1ccccc1)NCc1ccc2c(c1)CCN2C(=O)c1ccc(Cl)cc1,.,/,/
Cc1[nH]c(C(=O)N/N=C/c2ccc(C(=O)O)cc2)c(C)c1C(=O)N/N=C/c1ccc(C(=O)O)cc1,.,?,?
COc1cccc(Cn2c(=O)n(CC3CCC(C(=O)NC(C)C)CC3)c(=O)c3sccc32)c1 (stereo not given),.,/,/
COc1ccc(CCNC(=O)CSc2c[nH]c3ccccc23)cc1OC,.[9.22 µM],/,/
CC(=O)c1ccc(OCC(=O)c2ccc(-c3ccccc3)cc2)cc1,?,-87,/
S=C1NCCc2ccc(Cl)cc2C1c1ccccc1Cl (stereo not given),.,-100.0,.
O=C(NCCc1ccccc1)c1cccnc1,.,.,.
Cc1cccc(OCc2n[nH]c(=S)o2)c1,.,-82,.
O=C(O)COCC(=O)Nc1ccccc1-c1ccccc1,.,/,/
COC(=O)c1ccc(NC(=O)c2cc(S(=O)(=O)N3CCOCC3)cn2C)cc1,.,/,/
SMILES,Lamin A splicing,PNC assembly inh,IMPase inh
NNC(=O)c1ccc(Cn2cc(Br)cn2)cc1,?,-114,/
CCOC(=O)C1CCN(C(=O)CSc2ccc(Br)cc2)CC1,.,/,/
Cc1c(-n2c(SCC(=O)O)nnc2-c2ccccc2Cl)c(=O)n(-c2ccccc2)n1C,.,-97,.
COc1ccc(OC)c(C2C3CN(C(C)C)CC=C3C(C#N)=C(N)C2(C#N)C#N)c1 (stereo not given),?,.,.
COc1ccccc1CNC(=O)Cn1c(=O)nc(-c2ccccc2)c2ccccc21,.,/,/
CC(C)N(C(=O)COC(=O)CNS(=O)(=O)c1ccccc1F)c1ccccc1,.,/,/
Cc1cccc(CCNC(=O)C2CCCN(S(=O)(=O)c3cccc4nsnc34)C2)c1 (stereo not given),.,-95,.
Cc1ccc(C(=O)ONc2ccc(N=O)cc2)cc1,.,-117,.
COc1ccc(CN2CCNC(=O)C2CC(=O)NC2Cc3ccccc3C2)c(OC)c1 (stereo not given),.,/,/
COC(=O)c1c(C)sc(-c2c(-c3cccc(Cl)c3)[nH]c3c2c(=O)[nH]c(=O)n3C)c1O,.,/,/
COc1cccc(N/C(SCc2ccccc2Cl)=C(/C#N)C(=O)NCc2cccs2)c1,.,-125,/
Cc1c(Cl)cccc1NC(=O)C(C)N(c1ccccc1)S(C)(=O)=O (stereo not given),/,/,.
C/C=C/Cn1c(SCCCc2ccccc2)nc2c1c(=O)[nH]c(=O)n2C,?,-119,.
Cc1ccc(-n2c(SCC(=O)NCc3ccco3)nc3sc(C)c(C)c3c2=O)cc1,.,.,.
CCOC(=O)c1oc2ccccc2c1CN1CCN(c2ccccc2)CC1,.,?,.
COc1ccc(N2CCN(C(=O)CN(c3ccccc3)S(C)(=O)=O)CC2)cc1,.,?,.
CC(=O)c1cc2c(cc1N/C(=N/S(=O)(=O)c1ccc(Cl)cc1)c1ccc(F)cc1)OCO2,.,/,/
Brc1ccccc1-c1nnc(-c2cccnc2)o1,.,-81,.
CCc1cccc(NC(=O)Cn2nc(-c3ccc(OC)cc3)ccc2=O)c1,.,/,/
